Test results from PubChem BioAssay AID1851 (National Center for Advancing Translational Sciences (NCATS), 2009).
“And” between values parts separate entries of the source, which are not always exact repeats. Identical values can stand only once. Out of some 16,000 compounds screened, about 5,700 (36%) were called active. About 24% were inconclusive and are not listed. The call rests on the fitted dose curve; in most records, active means well fitted curve in the direction sought with a large enough effect; inconclusive means small, poorly fitted or top-dose-only effect, or effect the other way; inactive means no such curve, though single readings can be large or run the other way. Some of the results follow.

biological target: Cytochrome P450 1A2 (Homo sapiens) (UniProt P05177); assay: Cytochrome panel assay with activity outcomes; details: recombinant CYP, pro-luciferin dealkylation, luminescence, p450-cyp1a2; series mostly up to 57.1 µM; activity, negative = inhibition: at the top concentration
Sequence (P05177 whole entry, looked up): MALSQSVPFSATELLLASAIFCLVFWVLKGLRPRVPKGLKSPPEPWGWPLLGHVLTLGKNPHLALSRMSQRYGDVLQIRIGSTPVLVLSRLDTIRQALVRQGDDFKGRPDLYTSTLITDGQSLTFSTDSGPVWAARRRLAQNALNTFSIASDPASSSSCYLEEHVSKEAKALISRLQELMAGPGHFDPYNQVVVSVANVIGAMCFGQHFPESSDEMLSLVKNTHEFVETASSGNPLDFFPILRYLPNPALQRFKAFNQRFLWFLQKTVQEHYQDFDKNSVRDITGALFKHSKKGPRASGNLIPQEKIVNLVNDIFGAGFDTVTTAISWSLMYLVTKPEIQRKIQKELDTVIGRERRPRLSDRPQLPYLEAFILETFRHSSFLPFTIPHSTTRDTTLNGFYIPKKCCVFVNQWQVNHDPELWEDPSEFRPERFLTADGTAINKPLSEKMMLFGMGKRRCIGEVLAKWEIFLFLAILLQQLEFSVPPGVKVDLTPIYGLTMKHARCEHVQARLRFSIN
On the % scale 0 is the no-effect control and ±100 the full control effect.

activity, negative = inhibition, inactive:
CCCCN1C(=O)NC(NC(=O)c2ccco2)(C(F)(F)F)C1=O (configuration not stated) 0.022%
CN(C)Cc1ccccc1-c1ccc2ncnc(NC3CCNCC3)c2c1 -9.16%
COC(=O)c1nn(-c2ccccc2)c(-c2ccccc2)c1C(=O)c1ccccc1 -20.1%
O=C1[C@@H]2[C@H]3[C@H](O)[C@H](O)C/C(=N/OCc4ccccc4)[C@H]3CC[C@H]2C(=O)N1c1ccc(F)cc1F -0.404% [at 11.4 µM]
COc1ccc(-c2nc(N)c3ncn([C@H]4O[C@@H](CO)[C@@H](O)[C@@H]4O)c3n2)cc1 -13% [at 2.29 µM]
Cc1noc(C)c1C(=O)N1CCC[C@@]2(CCN(C(=O)NC(C)C)C2)C1 -23.1%
CCCCNC(=O)C1CCN(Cc2ccccn2)CC1 5.66%
O=C(O)Cc1ccc(O)c(O)c1 -11.2%
O=C(CSc1nnc(-c2ccccn2)n1Cc1ccco1)Nc1ccc2c(c1)OCO2 -17.1%
C[C@H](O/N=C1/[C@H]2O[C@@H]2[C@@H](O)[C@H]2[C@H]1CCn1c(=O)n(-c3ccccc3)c(=O)n12)c1cn([C@H](CO)Cc2ccccc2)nn1 -6.4% [at 11.4 µM] and 3.91% [at 11.4 µM]
N#Cc1cccc(NC(=O)N2CC[C@@]3(CCCN(C(=O)c4ccncc4)C3)C2)c1 -17.2%
Cc1noc(C)c1C(=O)N1CCC2(CC1)CN(C(=O)Nc1cccc(F)c1)C2 9.29%
COc1ccc(OC)c(-c2cc(C(=O)O)c3cc4ccccc4cc3n2)c1 -21.4% [at 2.29 µM]
COc1cc(N2CCOCC2)ncn1 -18.1%
CSc1nc(Oc2ccc(=O)[nH]n2)nc(N(C)C)n1 -8.98%
COc1c(/C=N/Nc2ccc([N+](=O)[O-])cc2[N+](=O)[O-])c(C)nn1-c1ccccc1 -16.9%
O=c1[nH]c(=S)[nH]c2c1CN(CCCN1CCOCC1)CN2 -13.5% [at 2.29 µM]
CC1(CC(=O)O)O[C@H]2CCCCC[C@H]2O1 (some centres not stated) (tested in a mixture with another compound) -0.0273% [at 11.4 µM]
Cc1cccc(C(=O)NC2CCN(C(=O)N3CCOCC3)CC2)c1 -14.5%
CCCCN(C)CCCNC(=O)CS(=O)Cc1nc(-c2ccc(OC)c(OC)c2)oc1C (configuration not stated) -23.9%
COc1ccc(N2CCN(Cc3nc4c(c(=O)n(C)c(=O)n4C)n3CC(C)=O)CC2)cc1 -4.78%
Oc1ccc(Cl)cc1C=Nc1cnc2ccccc2c1 -13.2% [at 2.29 µM]
C[C@H]1C[C@H]2[C@H]3CCC4=CC(=O)C=C[C@@]4(C)[C@]3(F)[C@H](O)C[C@]2(C)[C@@]1(O)C(=O)COP(=O)(O)O 2.48% [at 11.4 µM]
CCOc1ccc(-n2c(SCC(=O)Nc3ccc4c(c3)OCCO4)nc3c(c2=O)SCC3)cc1 -12.3%
COc1ccc2c3c([nH]c2c1)[C@@H]1C[C@@H]2[C@@H](C[C@H](O)[C@H](OC)[C@H]2C(=O)O)CN1CC3 -3.07% [at 25.6 µM]
CC(C)=CCC/C(C)=C/CO/N=C1/C[C@@H](O)[C@@H](O)[C@@H]2[C@H]3C(=O)N(c4ccc(F)cc4F)C(=O)[C@@H]3CC[C@H]12 -0.361% [at 11.4 µM]
COC(=O)N1CCC2(CC1)CN(c1ccncc1)C2 -19.9%
COCCCN1C(=O)C(=O)/C(=C(/O)c2ccc(OC(C)C)c(C)c2)C1c1ccncc1 (configuration not stated) 15.5% [at 11.4 µM]
Cc1cccc(C(=O)N/N=C/c2ccc(OCC(=O)N3CCCCC3)cc2)c1 -9.71%
COc1ccc(NC(=O)N2CCCC3(CCN(C(=O)c4cnccn4)CC3)C2)cc1 -15.4%
O=C1Nc2cc(Cl)c(Cl)cc2N(O)N1c1ccc(Cl)c(Cl)c1 -19.1%
COc1ccc(C2/C(=C(/O)c3ccc4c(c3)CC(C)O4)C(=O)C(=O)N2CCN2CCOCC2)cc1 (configuration not stated) -15.1%
CCn1c(-c2ccccc2Cl)nn(CC(=O)Nc2ccc(OC)cc2)c1=S -22.8%
CO[C@@H]1COC(=O)CC=C[C@@H](C)[C@@H]2C=C[C@H](O)[C@@H](COC(=O)[C@H](C)NC(=O)CC=C[C@H]1C)O2 -7.89% [at 11.4 µM]
COc1ccc(/C(O)=C2/C(=O)C(=O)N(CCN3CCOCC3)C2c2ccc(C)cc2)cc1 (configuration not stated) 8.1%
O=C(O)CC[C@]1(C(=O)O)CCC(=O)c2ccccc21 -9.13% [at 11.4 µM]
CO[C@H]1COC(=O)C/C=C\[C@H](C)COC(=O)[C@@H](OCc2ccccc2)/C=C\[C@@H]1C -6.26% [at 11.4 µM]
O=C(Oc1ccccc1)N1CCC2(CC1)CCN(c1ccccc1)CC2 -17.5%
COc1cccc(N2CCN(C(=S)Nc3cccc(C)c3)CC2)c1 -14.1%
CCc1cccc(CC)c1NC(=O)CN(CC(=O)O)CC(=O)O -9.69% [at 25.6 µM]
CNc1ncnc2c1ncn2[C@@H]1O[C@@H](CO)[C@H](O)[C@@H]1O -5.83%
COCc1nnc(NC(=O)CCN2C(=O)c3ccccc3C2=O)s1 -18%
S=C1NC2=C(C(c3ccc(Br)cc3)N1)N1CCC2CC1 (configuration not stated) -12.2%

AC50, active:
CC(=O)NCCNc1ncnc2ccc(-c3c(C)noc3C)cc12 15.8 µM
Cc1ccc(S(=O)(=O)c2cc(N3CCOCC3)nc(-c3ccccc3)n2)cc1 4.47 µM
Cc1cccc(NC(=O)CCCN2C(=O)c3cccc4cccc(c34)C2=O)c1 6.31 µM
CSc1nc2ccccc2cc1/C=C(\C#N)c1ccc(Cl)cc1Cl 1.78 µM
Cc1nc(NCc2ccco2)c2c3c(sc2n1)CCC3 2.51 µM
COc1ccc2c(c1)c(CC(=O)O)c(C)n2Cc1ccc(Cl)cc1 31.6 µM
C[C@H](NC[C@H](O)CP(=O)(O)CC1CCCCC1)c1ccc(Cl)c(Cl)c1 39.8 µM
CCCN(CCC)C(=S)NC(=O)c1ccc(Cl)cc1Cl 0.447 µM
O=[N+]([O-])c1ccccc1N/N=C/c1c[nH]c2ccccc12 5.62 µM
Cn1c(N/N=C/c2c[nH]c3ccccc23)nc2ccccc21 1 µM
COc1ccc(Nc2nc(N3CCCCC3)c3ccccc3n2)cc1 1.78 µM
O=C(/C=C\c1ccc(O)c(O)c1)OCCc1ccccc1 1 µM
Cc1ccc(-c2nn(-c3ccccc3)cc2CSC(=N)N)cc1 12.6 µM
N#Cc1cccc(-c2nc(Nc3ccncc3)c3ccccc3n2)c1 0.631 µM
CNc1nc(-c2cccc(C#N)c2)nc2ccccc12 0.0794 µM
N#Cc1cccc(-c2nc(Nc3ccccc3)c3ccccc3n2)c1 1.26 µM
S=C(Nc1ccccc1)Nc1ccccc1C#Cc1ccccc1 0.501 µM
COc1cccc(-c2nc(NCc3ccccc3)c3ccccc3n2)c1 3.16 µM
COCCNc1nc(-c2cccc(OC)c2)nc2ccccc12 0.2 µM
COc1ccccc1NC(=O)Nc1nc(-c2cccnc2)nc2ccccc12 2.51 µM
COc1cccc(-c2nc(NCCNC(C)=O)c3ccccc3n2)c1 2.51 µM
COc1cccc(-c2nc(NCc3cccnc3)c3ccccc3n2)c1 0.158 µM
COc1cccc(-c2nc(NCc3ccccc3OC)c3ccccc3n2)c1 0.631 µM
COc1ccccc1CNc1nc(-c2cccnc2)nc2ccccc12 1 µM
COc1cccc(-c2nc(NCc3cccs3)c3ccccc3n2)c1 0.316 µM
Cc1ccc(-c2cc(C(=O)NN=C3CCCC3)c3ccccc3n2)cc1 15.8 µM
Cc1ccccc1NC(=S)NC(=O)c1cc(-c2ccccc2)nc2ccccc12 14.1 µM
O=C(CCN1C(=O)c2ccccc2C1=O)NC(=S)Nc1cccc(Cl)c1 3.16 µM
Cc1cccc(NC(=S)NC(=O)CCc2ccccc2)c1 6.31 µM
Cc1cccc(NC(=S)NC(=O)c2cc(-c3ccccc3)nc3ccccc23)c1 8.91 µM
Cc1nc(SCC(=O)c2ccc(F)cc2)c([N+](=O)[O-])[nH]1 6.31 µM
c1ccc2sc(SCCSc3nc4ccccc4s3)nc2c1 0.794 µM
NCCSc1nc2ccccc2s1 0.316 µM
Oc1ccccc1C(Sc1nc2ccccc2s1)Sc1nc2ccccc2s1 1.26 µM
c1ccc(NCCSc2nc3ccccc3s2)cc1 0.501 µM
CN(C)Cc1ccccc1-c1cc(Nc2ccccc2)ncn1 15.8 µM
CN(C)Cc1ccccc1-c1cc(NC2CC2)ncn1 12.6 µM
COc1ccc(C(=O)NCc2cn3ccccc3n2)cc1 10 µM
N=C1/C(=C/c2cccs2)C(=O)N=C2SN=C(SCc3ccccc3)N12 15.8 µM
Clc1cccc(Nc2ncnc3ccc(Br)cc23)c1 0.562 µM
Cn1c(=O)n(-c2ccc(Cl)cc2)c(=O)c2c3c(sc21)COC(C)(C)C3 14.1 µM
CSC(=NC#N)N1CCN(c2ccc(Cl)cc2)CC1 4.47 µM
CN(C)C(=O)c1ccc(-c2cncnc2NCCc2cnc[nH]2)cc1 12.6 µM

AC50, inactive:
C[N+](C)(C)CCO
